Laboratory results as given in PubChem BioAssay AID1159580 (chemical genetic matrix, 2015).
The campaign covered roughly 5,500 compounds. About 2,000 (36%) were called active. Another 18% or so got no clear call; they are omitted. Cut-off read from the data, not from the text of the source: active = normalized growth mostly below about 0.91 (no sharp cut-off); inconclusive = no clear call, values can overlap the other calls; inactive = mostly above about 0.92. This is one part of the list.

Experiment: chemical genetic growth profiling, strain panel (AID 1159580);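 note: tested at 20 µM; growth read once vehicle control cultures reached saturation at 30 °C; 1 = growth at the plate median or of vehicle wells; lower values mean less growth of the strain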
Settings: S. cerevisiae deletion strains, growth OD

Measured: normalized growth

C[C@@H](N)CO
inactive: locus YAL021C, strain ccr4, active compounds read low 0.998 | locus YAL026C, strain drs2, active compounds read low 0.992 | locus YAL030W, strain snc1, active compounds read low 0.985 | locus YBL061C, strain skt5, active compounds read low 0.994 | locus YBR009C, strain hhf1, active compounds read low 1.01 | locus YBR023C, strain chs3, active compounds read low 0.987 | locus YBR171W, strain sec66, active compounds read low 0.967 | locus YBR231C, strain swc5, active compounds read low 0.991 | locus YBR279W, strain paf1, active compounds read low 0.987 | locus YCL011C, strain gbp2, active compounds read low 0.997 | locus YCL016C, strain dcc1, active compounds read low 0.991 | locus YCL069W, strain vba3, active compounds read low 0.988 | locus YCR088W, strain abp1, active compounds read low 0.993 | locus YDL005C, strain med2, active compounds read low 0.961 | locus YDL040C, strain nat1, active compounds read low 0.976 | locus YDR001C, strain nth1, active compounds read low 0.983 | locus YDR069C, strain doa4, active compounds read low 0.967 | locus YDR137W, strain rgp1, active compounds read low 0.979 | locus YDR159W, strain sac3, active compounds read low 0.972 | locus YDR195W, strain ref2 0.954 | locus YDR297W, strain sur2, active compounds read low 1 | locus YDR334W, strain swr1, active compounds read low 0.989 | locus YDR335W, strain msn5, active compounds read low 0.995 | locus YDR392W, strain spt3, active compounds read low 0.979 | locus YEL003W, strain gim4, active compounds read low 0.997 | locus YEL037C, strain rad23, active compounds read low 1 | locus YEL061C, strain CIN8 (second series), active compounds read low 1.01 | locus YER015W, strain faa2, active compounds read low 0.989 | locus YER016W, strain bim1, active compounds read low 0.996 | locus YER111C, strain swi4, active compounds read low 0.973 | locus YER155C, strain BEM2 (second series), active compounds read low 0.984 | locus YFR010W, strain ubp6, active compounds read low 1 | locus YGL167C, strain pmr1, active compounds read low 0.984 | locus YGL173C, strain kem1, active compounds read low 1 | locus YGL227W, strain vid30, active compounds read low 0.973 | locus YGL240W, strain doc1, active compounds read low 1.01 | locus YGL253W, strain hxk2, active compounds read low 0.989 | locus YHR013C, strain ard1, active compounds read low 1 | locus YHR027C, strain rpn1, active compounds read low 0.995 | locus YHR030C, strain SLT2, active compounds read low 0.984 | locus YHR079C, strain IRE1, active compounds read low 0.974 | locus YHR142W, strain chs7, active compounds read low 0.98 | locus YJL092W, strain hpr5, active compounds read low 0.996 | locus YJL095W, strain BCK1 (second series), active compounds read low 0.996 | locus YJL095W, strain BCK1, active compounds read low 0.975 | locus YJL115W, strain asf1, active compounds read low 1 | locus YJL129C, strain trk1, active compounds read low 0.989 | locus YJL154C, strain vps35, active compounds read low 0.996 | locus YJL164C, strain tpk1, active compounds read low 1.01 | locus YJL166W, strain qcr8, active compounds read low 1 | locus YJL187C, strain SWE1, active compounds read low 0.988 | locus YJR066W, strain TOR1, active compounds read low 0.914 | locus YKL160W, strain elf1, active compounds read low 0.968 | locus YKR026C, strain gcn3, active compounds read low 0.995 | locus YKR091W, strain srl3, active compounds read low 0.977 | locus YLL001W, strain dnm1, active compounds read low 0.986 | locus YLL026W, active compounds read low 0.994 | locus YLL041C, strain sdh2, active compounds read low 0.997 | locus YLR027C, strain aat2, active compounds read low 0.999 | locus YLR113W, strain HOG1, active compounds read low 1.02 | locus YLR221C, strain rsa3, active compounds read low 1.01 | locus YLR258W, strain gsy2, active compounds read low 0.995 | locus YLR262C, strain YPT6 (second series), active compounds read low 0.973 | locus YLR320W, strain mms22, active compounds read low 1.01 | locus YLR342W, strain FKS1, active compounds read low 0.987 | locus YLR357W, strain rsc2, active compounds read low 0.954 | locus YLR370C, strain arc18, active compounds read low 0.996 | locus YLR384C, strain iki3, active compounds read low 1.01 | locus YML120C, strain ndi1, active compounds read low 0.983 | locus YMR058W, strain fet3, active compounds read low 1.02 | locus YMR125W, strain sto1, active compounds read low 0.947 | locus YMR129W, active compounds read low 0.994 | locus YMR205C, strain PFK2, active compounds read low 1.01 | locus YMR231W, strain pep5, active compounds read low 0.984 | locus YNL071W, strain lat1, active compounds read low 1.01 | locus YNL183C, strain NPR1, active compounds read low 0.901 | locus YNL209W, strain ssb2, active compounds read low 0.974 | locus YNL248C, strain rpa49, active compounds read low 0.942 | locus YNL322C, strain KRE1 (second series), active compounds read low 0.973 | locus YNR049C, strain mso1, active compounds read low 0.981 | locus YOR001W, strain rrp6, active compounds read low 1.01 | locus YOR070C, strain gyp1, active compounds read low 0.986 | locus YOR080W, strain dia2, active compounds read low 0.969 | locus YOR083W, strain WHI5, active compounds read low 0.94 | locus YOR106W, strain vam3, active compounds read low 0.964 | locus YOR231W, strain MKK1, active compounds read low 0.974 | locus YOR265W, strain rbl2, active compounds read low 0.992 | locus YOR270C, strain vph1, active compounds read low 0.976 | locus YOR290C, strain snf2, active compounds read low 0.984 | locus YPL051W, strain arl3, active compounds read low 0.99 | locus YPL078C, strain atp4, active compounds read low 0.976 | locus YPL106C, strain sse1, active compounds read low 0.973 | locus YPL240C, strain hsp82, active compounds read low 0.995 | locus YPL256C, strain CLN2, active compounds read low 0.988
